# According to PubChem BioAssay AID1159580 (chemical genetic matrix, 2015):
# The whole screen tested about 5,500 compounds, of which about 2,000 (36%) were called active. Not shown: some 18% with an inconclusive outcome. This is one part of the list. Values without a mark were called inactive. Rule as the data show it: active = normalized growth mostly below about 0.91 (no sharp cut-off); inconclusive = no clear call, values can overlap the other calls; inactive = mostly above about 0.92.
# Assay: chemical genetic growth profiling, strain panel (AID 1159580);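 also: tested at 20 µM; growth read once vehicle control cultures reached saturation at 30 °C; 1 = growth at the plate median or of vehicle wells; lower values mean less growth of the strain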
# Conditions: S. cerevisiae deletion strains, growth OD
compound,measurement,setting,value
CCC(C)COC(=O)/C=C/c1ccc(N=Cc2ccc(OC)cc2)cc1 (stereo unspecified),normalized growth,"locus YAR019C, strain CDC15, active compounds read low",0.961
same,normalized growth,"locus YBL105C, strain PKC1, active compounds read low",0.968
same,normalized growth,"locus YBR135W, strain CKS1, active compounds read low",0.969
same,normalized growth,"locus YBR136W, strain MEC1, active compounds read low",0.969
same,normalized growth,"locus YBR160W, strain CDC28, active compounds read low",0.978
same,normalized growth,"locus YDL017W, strain CDC7, active compounds read low",0.98
same,normalized growth,"locus YDL028C, strain MPS1, active compounds read low",0.984
same,normalized growth,"locus YDL101C, strain DUN1, active compounds read low",0.948
same,normalized growth,"locus YDL108W, strain KIN28, active compounds read low",0.965
same,normalized growth,"locus YDL132W, strain cdc53, active compounds read low",0.958
same,normalized growth,"locus YDL214C, strain PRR2, active compounds read low",0.845
same,normalized growth,"locus YDR052C, strain DBF4, active compounds read low",0.969
same,normalized growth,"locus YDR054C, strain cdc34, active compounds read low",0.964
same,normalized growth,"locus YDR226W, strain ADK1, active compounds read low",0.955
same,normalized growth,"locus YDR477W, strain SNF1, active compounds read low",0.842
same,normalized growth,"locus YER123W, strain YCK3, active compounds read low",0.743
same,normalized growth,"locus YER133W, strain GLC7, active compounds read low",0.804
same,normalized growth,"locus YFL009W, strain cdc4, active compounds read low",0.972
same,normalized growth,"locus YFL029C, strain CAK1, active compounds read low",0.962
same,normalized growth,"locus YFR003C, strain YPI1, active compounds read low",0.968
same,normalized growth,"locus YFR019W, strain FAB1, active compounds read low",0.843
same,normalized growth,"locus YFR028C, strain CDC14, active compounds read low",0.952
same,normalized growth,"locus YGR040W, strain KSS1, active compounds read low",0.811
same,normalized growth,"locus YGR052W, strain FMP48, active compounds read low",0.779
same,normalized growth,"locus YGR092W, strain DBF2, active compounds read low",0.646
same,normalized growth,"locus YHR030C, strain SLT2, active compounds read low",0.531 (active)
same,normalized growth,"locus YHR079C, strain IRE1, active compounds read low",0.814
same,normalized growth,"locus YHR082C, strain KSP1, active compounds read low",0.852
same,normalized growth,"locus YHR205W, strain SCH9, active compounds read low",0.662
same,normalized growth,"locus YIL147C, strain SLN1, active compounds read low",0.965
same,normalized growth,"locus YJL095W, strain BCK1, active compounds read low",0.474 (active)
same,normalized growth,"locus YJL128C, strain PBS2, active compounds read low",0.921
same,normalized growth,"locus YJL157C, strain FAR1, active compounds read low",0.864
same,normalized growth,"locus YJR016C, strain ILV3, active compounds read low",0.963
same,normalized growth,"locus YJR066W, strain TOR1 (second series), active compounds read low",0.241 (active)
same,normalized growth,"locus YJR066W, strain TOR1, active compounds read low",0.794
same,normalized growth,"locus YKL048C, strain ELM1, active compounds read low",0.805
same,normalized growth,"locus YKL067W, strain YNK1, active compounds read low",0.873
same,normalized growth,"locus YKL101W, strain HSL1, active compounds read low",0.831
same,normalized growth,"locus YKL193C, strain SDS22, active compounds read low",0.962
same,normalized growth,"locus YKL203C, strain TOR2, active compounds read low",0.826
same,normalized growth,"locus YLR113W, strain HOG1, active compounds read low",0.696 (active)
same,normalized growth,"locus YLR133W, strain CKI1, active compounds read low",0.825
same,normalized growth,"locus YLR403W, strain SFP1, active compounds read low",0.742
same,normalized growth,"locus YML070W, strain DAK1, active compounds read low",0.814
same,normalized growth,"locus YMR001C, strain CDC5, active compounds read low",0.964
same,normalized growth,"locus YMR205C, strain PFK2 (second series), active compounds read low",0.861
same,normalized growth,"locus YMR277W, strain FCP1, active compounds read low",0.966
same,normalized growth,"locus YNL006W, strain LST8, active compounds read low",0.972
same,normalized growth,"locus YNL020C, strain ARK1, active compounds read low",0.836
same,normalized growth,"locus YNL161W, strain CBK1, active compounds read low",0.97
same,normalized growth,"locus YNL183C, strain NPR1, active compounds read low",0.795
same,normalized growth,"locus YNL207W, strain RIO2, active compounds read low",0.947
same,normalized growth,"locus YNL222W, strain SSU72, active compounds read low",0.972
same,normalized growth,"locus YNL307C, strain MCK1 (second series), active compounds read low",0.783
same,normalized growth,"locus YOL078W, strain AVO1, active compounds read low",0.958
same,normalized growth,"locus YOL136C, strain PFK27, active compounds read low",0.755
same,normalized growth,"locus YOR061W, strain CKA2, active compounds read low",0.803
same,normalized growth,"locus YOR119C, strain RIO1, active compounds read low",0.816
same,normalized growth,"locus YOR231W, strain MKK1, active compounds read low",0.785
same,normalized growth,"locus YOR329C, strain SCD5, active compounds read low",0.975
same,normalized growth,"locus YPL031C, strain PHO85, active compounds read low",0.819
same,normalized growth,"locus YPL153C, strain RAD53, active compounds read low",0.83
same,normalized growth,"locus YPL204W, strain HRR25, active compounds read low",0.719
same,normalized growth,"locus YPL209C, strain IPL1, active compounds read low",0.959
same,normalized growth,"locus YPL256C, strain CLN2, active compounds read low",0.798 (active)
same,normalized growth,"locus YPR025C, strain CCL1, active compounds read low",0.968
same,normalized growth,"locus YPR106W, strain ISR1, active compounds read low",0.951
same,normalized growth,"locus YPR111W, strain DBF20, active compounds read low",0.944
same,normalized growth,"strain NNK1, active compounds read low",0.941
same,normalized growth,"strain TSCII, active compounds read low",0.95
